Test results taken from PubChem BioAssay AID624504 (Sanford-Burnham Center for Chemical Genomics, 2012).
Among all 5,000 compounds or so, about 3,900 (78%) were called active. No stated cut-off is given here; in the data, active means inhibition above about 22%; inactive means the rest. The set was probably picked from earlier hits. Not all results are given here.

assay: fluorescence retest of MPTP screen hits in isolated mitochondria, single concentration (AID 624504); conditions: membrane potential, Rhodamine 123 fluorescence, at 10 µM, stronger effect = higher value;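 further: 0% = DMSO vehicle and 100% = positive control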

inhibition, active:
CS(=O)(=O)N(CC(=O)Nc1ccc(Cl)c(Cl)c1)C1CCCCC1 82.4%
O=C(Nc1nc2c(F)cc(F)cc2s1)C1COc2ccccc2O1 (stereo unspecified) 76.6%
Cc1c(NC(=S)NCc2ccc(F)cc2)cccc1[N+](=O)[O-] 78.8%
COc1ccc(/C=C2/SC(=O)N(CCCCCC(=O)Nc3ccccc3C(=O)O)C2=S)cc1 46.1%
O=C(Nc1ccccc1)Nc1nc2ccccc2s1 80.6%
O=C(Nc1ccc(Cl)cc1)Nc1nnc(/C=C/c2ccccc2)s1 67%
CC(C)N1C(=S)SC(C)(C)C1n1oc(=O)n(-c2ccc(Cl)c(Cl)c2)c1=O (stereo unspecified) 80.6%
O=C(Cc1cccc2ccccc12)NNC(=O)Nc1ccc(Cl)cc1 85.8%
C=CCC1(CC=C)CCCN1C(=O)c1cc(COc2ccc(-n3cncn3)cc2)on1 103%
COc1ccc(Cn2c(=O)sc3ccccc32)cc1OC 38.6%
O=C(CC(O)(C(F)(F)F)C(F)(F)F)Nc1ccc(Cl)c(Cl)c1 84.9%
CCCCCC(O)c1cccc(OCc2ccc3ccccc3n2)c1 (stereo unspecified) 76.1%
CCCc1ccc(-c2c(C)sc(NC(=O)c3ccnn3C)c2C#N)cc1 90.5%
Cc1cccc(NC(=S)Nc2ccc(Cl)c(Cl)c2)c1 90.8%
Cc1nc2c(OCc3ccc(Cl)cc3Cl)cccn2c1N(C)CC1CC1 105%
O=C(Nc1ccccc1)c1ccccc1NC(=O)C(F)(F)F 85%
N#Cc1c(-c2cccs2)nc(SCC(=O)c2ccc(Br)cc2)[nH]c1=O 61.2%
COc1ccc(CNc2ncnc3ccccc23)cc1 71.8%
Cc1ccc(S(=O)(=O)N(CC(=O)Nc2cccc([N+](=O)[O-])c2)Cc2ccc(Cl)cc2)cc1 88.5%
O=C(NCCNc1ccc([N+](=O)[O-])cc1)c1cccc2c(Br)cccc12 84.9%
O=C(NC(Nc1nc2ccc([N+](=O)[O-])cc2s1)(C(F)(F)F)C(F)(F)F)c1ccccc1 81.4%
Cc1nnc(NC(=O)Nc2ccc(Cl)c(Cl)c2)s1 94%
Nc1nnc(SCC(=O)Nc2ccc3nc(SCC(=O)Nc4ccccc4)sc3c2)s1 77.9%
Cc1cc(C)c(SCCc2ccncc2)c(C)c1 95.5%
Cc1ccc(NC(=O)Nc2cc(-c3ccccc3)nn2C)cc1Cl 69.1%
Cn1nc(C(F)(F)F)c(C(=O)Nc2cccc(C(F)(F)F)c2)c1SCc1ccc(Cl)cc1 63.4%
Cc1cc(C)cc(OCC(=O)Nc2nc3ccc([N+](=O)[O-])cc3s2)c1 62.3%
CC(=O)c1ccc(NC(=O)Nc2ccc([N+](=O)[O-])cc2C)cc1 90.3%
N/C(=N\OC(=O)Nc1ccc(Cl)c(Cl)c1)c1ncc(C(F)(F)F)cc1Cl 118%
CC(C)CC(=O)N/C(N)=N/c1nc2ccccc2s1 50%
CSc1nsc(NC(=O)Nc2ccccc2)n1 89.7%
O=C(CSCc1ccc(Br)cc1)Nc1ccc(S(=O)(=O)N2CCCCCC2)cc1 80.4%
O=C1CC(c2ccccc2)=NN1c1ccc([N+](=O)[O-])cc1 77.6%
CN(c1cccc(NC(=O)Nc2ccc(Cl)cc2)c1)S(C)(=O)=O 91.2%
Cn1nccc1NC(=O)Nc1ccc(OC(F)(F)F)cc1 73.2%
N#C/C(=C(/O)Cc1cccc2ccccc12)c1nc2ccccc2s1 69.1%
Fc1cc(F)c2nc(Nc3nc4c(F)cccc4s3)sc2c1 69.9%
CC(=N\NC(=O)c1cc(Br)ccc1O)/C(=N/O)C(=O)Nc1ccccc1 78.4%
CCOC(=O)c1cc2cc(-c3c(C(=O)OCC)oc4cc(O)cc(O)c4c3=O)ccc2o1 47.3%
COc1ccc(NS(=O)(=O)c2ccc(Oc3c(C#N)cccc3C#N)cc2)cc1 75.8%
S=C(NCCCc1ccccc1)Nc1ccc(Br)cc1 91.8%
Cc1c(C(=O)OC(C)C)sc(NC(=O)c2cccnc2)c1C#N 82.8%
O=C(c1cc(-c2cccc(O)c2)on1)N1CCc2ccccc2C1 33.5%
Cc1ccc(CC(=O)Nc2ccc(OC(F)F)c(Cl)c2)cc1C 89.8%
CCOC(=O)N1CCN(C(=O)c2ccc3c(c2)N(Cc2ccc(C)cc2)CCS3)CC1 63.9%
C=CC[n+]1c(-c2ccc(C)cc2)csc1NNC(=O)Nc1ccccc1 83.2%
O=c1c2ccccc2nc2n1C(CSCc1cccc(C(F)(F)F)c1)CS2 (stereo unspecified) 80.9%
COc1cc(CNCc2ccc(OC)c3ccccc23)cc(OC)c1OC 75.8%
O=C(Cc1ccc(-n2c(=O)[nH]c3ccccc3c2=O)cc1)N1CCN(c2cccc(Cl)c2)CC1 49.8%
O=[N+]([O-])c1ccc(NS(=O)(=O)c2ccccc2)c(Cl)c1 97.2%
COc1ccc(-c2nc3cc(C)ccn3c2NC2CCCCC2)cc1SC1CCCCC1 77.5%
CSc1nccc(NC(=O)c2ccc(C(C)(C)C)cc2)n1 91.4%
Cc1csc(NC(=S)Nc2cccc(Cl)c2)n1 73.4%
Cc1nc(CNS(=O)(=O)c2ccc(Oc3ccccc3)cc2)cs1 88.2%
Cc1ccc(F)cc1NC(=O)Cc1nn(C)c(=O)c2ccccc12 29.6%
Cn1nccc1C(=O)NC1CCCc2c1cnn2-c1ccccc1F (stereo unspecified) 96.6%
O=C(Cc1ccsc1)N1CCN(S(=O)(=O)c2cc(C(F)(F)F)cc(C(F)(F)F)c2)CC1 86.7%
Cc1ccc(Nc2c3c(nc4ccccc24)CCC3)cc1 76.8%
CC(=O)c1c(C)[nH]c(C(=O)COC(=O)c2cccc(S(=O)(=O)N(C)c3ccccc3)c2)c1C 90.1%
COc1cc2c3c(c1)/C(=C1/SC(=S)NC1=O)C(=O)N3C(C)(C)C=C2C 49.1%
O=C(c1ccncc1)N1CCN(S(=O)(=O)c2cc(C(F)(F)F)cc(C(F)(F)F)c2)CC1 99.7%
N#Cc1ccc(C(=O)Nc2nc(-c3cccs3)c(C(=O)C(F)(F)F)s2)cc1 109%
O=C(Nc1nc(-c2ccc3c(c2)OCO3)cs1)c1ccncc1 42.8%
Cc1ccc(C)c(S(=O)(=O)N2CCN(c3ncnc4sccc34)CC2)c1 104%
NS(=O)(=O)c1ccc(NC(=S)Nc2ccc(Br)c(Cl)c2)cc1 76%
Cc1ccccc1C(=O)NC(=S)Nc1ccc(N2CCN(C(=O)c3ccccc3)CC2)cc1 81.8%
Oc1c(Br)cccc1/C=N/Nc1c(F)c(F)c(F)c(F)c1F 72.3%
CCOC(=O)N1CCN(C(=O)C2CCN(c3ncnc4c3sc3cccc(F)c34)CC2)CC1 94.4%
O=C(Nc1ccccc1)Nc1nnc(COc2ccccc2F)s1 60.4%
O=C(CSc1nc2ccc([N+](=O)[O-])cc2[nH]1)c1ccc(Cl)cc1 76.5%
O=C(Nc1nc2ccc([N+](=O)[O-])cc2s1)c1ccncc1 20.6%
O=C(CSc1nc(-c2ccccc2)cs1)Nc1cccc([N+](=O)[O-])c1 80.1%
CC(C)(C)c1ccc(SCCc2ccncc2)cc1 98.5%
Cc1ccc(C)c(NC(=S)NNC(=S)Nc2ccc(C(C)C)cc2)c1 85.3%
Cc1cc2ncn(CCCCOc3ccccc3)c2cc1C 36.7%
O=C(Nc1ccc(OC(F)(F)F)cc1)c1ccc2c(c1)no[n+]2[O-] 88.6%
O=C(NCCc1ccc2c(c1)OCCO2)c1cc2ccccc2o1 51.1%
CN(C(=O)Nc1ccc(Cl)cc1)n1cnc2ccccc2c1=O 89.2%
COc1ccccc1Oc1ccc(S(=O)(=O)Nc2cccnc2)cc1 70.1%
O=[N+]([O-])c1cc(Br)c(O)c(/C=N/Nc2nc3ccccc3s2)c1 65.6%

inhibition, inactive:
CCCC(C(=O)OCCN(CC)CC)(c1ccccc1)c1ccccc1 4.44%
CCCc1[nH]nc2c1C(c1c(C)nn(-c3ccccc3)c1Cl)C(C#N)=C(N)O2 (stereo unspecified) -3.33%
C[C@@H](CN1CCC[C@H]1CN1C(N)=NC[C@@H]1Cc1ccccc1)N1C[C@@H](Cc2ccccc2)N(CCCC2CCCC2)C1=N 7.61%
CCCc1nc2c(c(=O)c3ccccc3n2C)c(=O)n1C1CCCCCC1 19.4%
Cc1onc(-c2ccccc2)c1C(=O)NNC(=S)NC(=O)c1ccc(F)cc1 2.46%
CCNCCC(=O)N1c2ccccc2Sc2ccc(NC(=O)OCC)cc21 -7.23%
Cc1cccc(-c2nc3ccc(C(=O)NCCN4CCN(C)CC4)cc3nc2-c2cccc(C)c2)c1 -16.4%
Cc1ccc2c(c1)C1CN(C)CCC1N2S(=O)(=O)c1ccc(Oc2ccc([N+](=O)[O-])cc2)cc1 (stereo unspecified) -16.2%
CC(C)c1ccccc1OCC(O)CN(CC(O)COc1cccc2ccccc12)C(C)C (stereo unspecified) 4.85%
CN(C)Cc1ccccc1C1(O)c2ccccc2CSc2ccccc21 (stereo unspecified) -8.88%
CCCCOc1ccc(CSC(=N)N)cc1[N+](=O)[O-] -5.28%
CCCOc1ccc(C(=O)C(CCC(CNCC)C(=O)c2ccc(OCCC)cc2)CNCC)cc1 (stereo unspecified) -13.8%
COc1ccc(/C=C(/CC(=O)Nc2ccc(C)cc2)c2nc3ccccc3s2)cc1 -7.49%
CC1(C)CC(=O)c2sc(N)nc2C1 1.93%
Brc1ccc(CSc2ccc(-c3ccco3)nn2)cc1 -1.72%
Cc1cc(C)c(NC(=O)C[N+](C)(C)CC(O)COc2cccc3ccccc23)c(C)c1 (stereo unspecified) -17%
